# An excerpt weighted towards active compounds, which were near 2.5% of everything screened.
# Pol eta inh: blocks human DNA polymerase eta activity; Q9Y253; recombinant Pol eta, fluorescent DNA replication assay; Potency, µM (top dose mostly 114 µM), without a hit: at the top dose activity change, negative = inhibition, most hits filed as inhibitors; hit rate 1.2% among 390,000; further: on the % scale 0 is the no-effect control and ±100 the full control effect
#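 Pol eta (10 nM) was preincubated with compounds for 15 min at room temperature, after which fluorescent replication substrate (50 nM final) was added to start the reaction. Fluorescence was read kinetically at 0 and 10 min.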
# POLI inh: inhibitors of human DNA polymerase iota | Pol iota fluorescent replication assay, 10 min | hit rate 1% among 390,000 | Potency, µM (series often up to 115 µM), without a hit: at the highest dose activity, negative = inhibition, actives largely listed as inhibitors
#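 Pol iota at 10 nM preincubated 15 min with compounds at room temperature; reaction started with fluorescent substrate, 50 nM final. Fluorescence read kinetically at 0 and 10 min; buffer-only wells as negative control.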
# Pol beta inh: DNA polymerase beta (human) inhibition. P06746. Potency, µM (titrated, usually from 114 µM), for the others: at the highest dose activity change, negative = inhibition, actives largely listed as inhibitors. Pol beta primer extension/strand displacement, fluorescence kinetic. AID 485314. hit rate 1.3% among 340,000; further: on the % scale 0 is the no-effect control and ±100 the full control effect
#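 Pol beta (10 nM) and compounds were preincubated 15 min at room temperature, then 50 nM substrate (final) started primer extension/strand displacement. Reads were taken at 0 and 10 min; concentration-response data were fitted to a four-parameter Hill equation.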
# L3MBTL1 inh: inhibitors of human L3MBTL1. Q9Y468. AlphaScreen L3MBTL1–H3K9me1 peptide binding. hit rate 0.66% among 230,000. Potency, µM (titrated, usually from 57.1 µM), for inactives: at the highest dose activity, negative = inhibition, actives largely listed as inhibitors; further: on the % scale 0 is the no-effect control and ±100 the full control effect; nearly all actives have a fitted effect of over 60% in size
#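 AlphaScreen proximity signal between nickel-chelate acceptor and streptavidin donor beads (final 10 ug/mL) reports binding of 50 nM L3MBTL1 to 75 nM biotin-H3 K9me1 peptide; complex incubated with compounds 30 min at room temperature; cefsulodin titration as control.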
# POLK inh: blocks human DNA polymerase kappa activity. Q9UBT6. hit rate 0.53% among 400,000. Potency, µM (highest dose often 107 µM), without a hit: at the highest dose activity, negative = inhibition, usual class: inhibitors. purified Pol kappa, fluorescent DNA synthesis assay, 10 min. AID 588579; further: on the % scale 0 is the no-effect control and ±100 the full control effect
#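 Kinetic fluorescence screen: compound preincubated 15 min RT with 10 nM enzyme; 50 nM substrate (final) initiates; reads at 0/10 min.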
# WRN helicase inh: WRN helicase (human) inhibition | Potency, µM (series often up to 114 µM), without a hit: at the highest dose activity change, negative = inhibition, hits mostly inhibitors | WRN helicase unwinding, fluorescent forked duplex, kinetic | hit rate 0.46% among 360,000; further: on the % scale 0 is the no-effect control and ±100 the full control effect; nearly all actives have a fitted effect of over 55% in size
#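 Screening of the MLSMR collection measured strand separation of a quenched forked DNA duplex (100 nM) by 20 nM WRN with 2 mM ATP, all final. Compounds were preincubated with enzyme 15 min at room temperature.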
# Starred values were filed as active, the others as inactive; ? = inconclusive; . = no result given; [ ] = remark or other dose. The call rests on the fitted dose curve; in most records, active means well fitted curve in the direction sought with a large enough effect; inconclusive means small, poorly fitted or top-dose-only effect, or another doubt; inactive means no such curve, though single readings can be large; an effect the other way counts as inactive or inconclusive. Potency means the concentration at half of the fitted maximal effect.
SMILES,Pol eta inh,POLI inh,Pol beta inh,L3MBTL1 inh,POLK inh,WRN helicase inh
Cc1nnc(SCC(=O)NCc2ccccc2F)c2nn(-c3ccc(Cl)cc3)c(C)c12,?,71µM*,?,.,-1%[60.1 µM],.
CC(=O)c1ccc(NC(=O)CSc2ccc3nnc(-c4ccccn4)n3n2)cc1,?,-16%,50µM*,.,-13%,6%
COc1cc(OC)c([N+](=O)[O-])cc1/C=N/NC(=O)c1ccncc1,32µM*,?,19%,?,-37%,-1%[11.6 µM]
Cc1ccc(-n2c(C)cc(/C=N/NC(=O)CC3(C)OCCO3)c2C)c(C)c1,2%,?,-21%,-1%,-22%,-3%
CCN(CC)c1ccc2cc(-c3nc4ccccc4[nH]3)c(=O)oc2c1,?,29%,?,6%,-4%,-19%
c1coc(-c2nc(-c3ccco3)c(-c3ccco3)nc2-c2ccco2)c1,4µM*,?,2.5µM*,10µM*,8.9µM*,20µM*
CN(C)c1ccc(N=Nc2ccccc2C(=O)OCC(=O)NCC2CCCCC2)cc1,-29%,12%,21%,11µM*,-20%,-7%
O=C(Nc1nc(-c2ccccc2)cs1)c1ccccc1NS(=O)(=O)c1ccc(F)cc1,50µM*,-25%,45µM*,0%,-12%,-4%[11.6 µM]
NS(=O)(=O)c1cccc2c1c([N+](=O)[O-])cc1nc(O)c(O)nc12,-9%,41%,-14%[57.1 µM],-12%,4%[60.1 µM],-12%
O=C(Cc1cccs1)Nc1cccc([N+](=O)[O-])c1,?,?,25µM*,-28%,-29%,-31%[57.1 µM]
O=C(/C=C/c1cccs1)Nc1sc2c(c1C(=O)O)CCCC2,-11%,14µM*,?,.,7%,6%
CCOC(=O)c1c(C)c(C(=O)NCc2ccco2)c(C)n1Cc1ccccc1,?,?,40µM*,-1%,-36%,-16%[57.1 µM]
O=C(COc1ccc(Cl)cc1)Nc1cccc(S(=O)(=O)NC2=NCCCCC2)c1,-19%,16%,.,4%,-5%,2%
CCOc1ccc2ccccc2c1/C=N/NC(=O)c1ccncc1,-4%,6%,20µM*,0%,-11%,-3%
Cc1nc2ccc(S(=O)(=O)NC(C(=O)NCc3ccco3)C(C)C)cc2s1 (stereo not given),-3%,-29%,4%,1%,-3%,5%
CSc1nc(NCc2ccco2)c2c3c(sc2n1)CN(C)CC3,.,.,40µM*,7%,.,.
O=C(OCC(=O)N1N=C(c2ccc(Cl)cc2)CC1c1ccco1)c1cccnc1 (stereo not given),28µM*,?,.,-91%,45µM*,?
COC(C(=O)NNS(=O)(=O)c1ccccc1[N+](=O)[O-])c1ccccc1 (stereo not given),-2%,-18%,-27%,.,0%,-2%
COc1cc(NC(=O)C2CC(c3c(F)cccc3Cl)=NO2)c(OC)cc1Cl (stereo not given),-23%,76%,25%,-6%,-1%,-4%
Cc1ccc2nc(NCc3ccco3)c(C=NCc3ccco3)c(=O)n2c1,-6%,1%,28µM*,?,-14%,-13%
COc1ccccc1NS(=O)(=O)c1cccc(C(=O)N/N=C/c2ccc(OCC(=O)O)cc2)c1,-15%,-3%,-27%,10%,2%,-8%
C/C=C\C=C/C(=O)Nc1cccc(C2=NOC3(C2)C[C@@H](C(N)=O)N(C(=O)/C=C/C=C\C)C3)c1 (stereo not given in full),7.9µM*,10µM*,6.3µM*,.,20µM*,25µM*
Cc1c(C)c2ccc(OCC(=O)N3CCC[C@@H]3C(=O)O)c(C)c2oc1=O,-8%,-14%,23%,13%,-5%,-7%
O=C1C(Cl)=C(N2CCN(c3ccccc3[N+](=O)[O-])CC2)C(=O)c2ccccc21,?,7.9µM*,28%,?,-6%,-27%
N#CCCN(C(=O)COC(=O)CNC(=O)c1cccs1)c1ccc(F)cc1,-1%,10%,.,7%,-23%,-3%
SMILES,Pol eta inh,POLI inh,Pol beta inh,L3MBTL1 inh,POLK inh,WRN helicase inh
O=C(N/N=C/c1ccc(F)cc1)c1ccc(Br)cc1,-16%,-11%,32µM*,2%,-8%,-12%
CC(=O)CC1(C)OC(N)=C(C#N)C1(C#N)C#N (stereo not given),-18%,7%,17%,-1%,5%,-12%
Cc1ccc(/C=C2\SC(=S)N(c3cccnc3)C2=O)o1,-16%,?,3%,.,50µM*,-9%
Cc1cc(Br)ccc1NC(=O)c1sc2nc3n(c(=O)c2c1C)CCCC3,-8%,73%,0%,.,-6%,.
O=C(CN1C(=O)c2ccccc2S1(=O)=O)NCCSCc1ccco1,-1%,100µM*,5%,-4%,-25%,-10%[57.1 µM]
O=c1cc(CN2CCN(c3ccc(O)cc3)CC2)nc2scc(-c3ccccc3)n12,-18%,?,11µM*,-8%,-20%,-14%
O=[N+]([O-])c1c(NCCO)cc(N2CCN(Cc3ccc4c(c3)OCO4)CC2)c2nonc12,-10%,-2%,4%,-12%,4%,11%
COc1cc2nc(N3CCCN(C)CC3)nc(Nc3ccncc3)c2cc1OC,.,20µM*,.,.,-18%,.
COc1ccccc1NC(=O)Nc1ccnn1C1CCN(C(=O)c2cscn2)CC1,-9%,32µM*,28%,.,40µM*,5%
CS(=O)(=O)c1ccc2nc(NC(=O)c3ccc(Cl)cc3)sc2c1,-21%,?,36%,3%,5%,-2%[57.1 µM]
Cc1noc(/C=C/c2ccco2)c1S(=O)(=O)N1CCC(C(=O)N2CCc3ccccc3C2)CC1,?,45µM*,-111%,?,-35%,-22%
COc1ccc(OC)c(N/C(C)=C/C(=O)c2ccccc2)c1,-8%,29%,-2%,0%,-21%,-18%
CCOC(=O)N1CCN(S(=O)(=O)c2ccc(C(=O)Nc3sc4c(c3C#N)CC(C)(C)NC4(C)C)cc2)CC1,-9%,29%,27%,.,5%,0%
CC(=O)Oc1ccccc1-c1nc(C)nc(N(C)C(C)=O)n1,-7%,22%,27%,.,1%,-18%
C/C(=N\NC(=O)c1cc(-c2cccs2)nc2ccccc12)c1ccccn1,-20%,10%,-2%,28µM*,-21%,-15%
CCc1ccccc1NS(=O)(=O)c1ccc2[nH]cc(C(=O)NCc3ccco3)c(=O)c2c1,11%,24%,42%,13%,0%,2%[57.1 µM]
N/C(=N\OC(=O)Oc1ccccc1)c1cccc([N+](=O)[O-])c1,-15%,7%,-20%,4%,-12%,5%
CN(C)CCO[C@](C)(c1ccccc1)c1ccccn1,.,.,.,.,-5%[12 µM],.
CC1=NN(c2ccccc2)C(=O)C1=Cc1ccccc1,-2%,.,.,.,.,?
Cc1oc(-c2ccccc2F)nc1CS(=O)CC(=O)NCc1ccc(Cl)cc1 (stereo not given),-18%,32%,-3%,.,0%,4%

# Screening results: PubChem BioAssay, National Center for Advancing Translational Sciences (NCATS)
